Assay results from PubChem BioAssay AID2384 (Southern Research Specialized Biocontainment Screening …, 2010).
The campaign covered roughly 2,300 compounds. About 1,100 (48%) were called active. So high a share suggests a set chosen from earlier hits. This is one part of the list. Entries with a potency or affinity are not part of this list. Unmarked numbers belong to inactive results. The rule behind the calls is not given here.

Assay: inhibitors in S. typhi counter-screen strain, dose response, counter-screen for PhoP regulon inhibitor project, fluorescence, 4 h (AID 2384)
Details: S. typhi GFP reporter counter-screen; series mostly up to 150 µM

| SMILES | inhibition |
| --- | --- |
| O=C(Nc1ccccc1)c1cccnc1N1CCOCC1 | inactive |
| Cc1c(C(=O)N2CCN(Cc3ccccc3)CC2)sc2ncnc(N3CCOCC3)c12 | inactive |
| CCC(Sc1nccn1C)C(=O)Nc1nnc(C)s1 (stereo not drawn) | inactive |
| N#Cc1ccc(C2=NC(C(F)(F)F)(C(F)(F)F)c3c(n(Cc4ccco4)c(=O)[nH]c3=O)N2)cc1 | inactive |
| COCCNC(=O)Cn1cnc2c1c(=O)n(C)c(=O)n2C | inactive |
| Cc1[nH]c2ccccc2c1/C=N/Nc1nc2ccccc2[nH]1 | inactive |
| Cc1cc(C)c2c(N)c(C(=O)c3ccc(Cl)c(Cl)c3)sc2n1 | inactive |
| O=C(O)c1cccc(NC2=Nc3cccc4cccc2c34)c1 | inactive |
| COc1ccc(Cn2nnnc2C(c2cc3ccc(OC)cc3[nH]c2=O)N2CCC(C)CC2)cc1 (stereo not drawn) | inactive |
| CCCCCNC(=O)c1cn(CC)c2cc(N3CCN(C)CC3)c(F)cc2c1=O | inactive |
| O=C(CCC(=O)Nc1nnc(C2CCCCC2)s1)NCC1CCCO1 (stereo not drawn) | inactive |
| COc1ccc(OC)c(S(=O)(=O)N2CCC(C(=O)NCc3ccccc3OC)CC2)c1 | inactive |
| COC(=O)C1=C(C(=O)OC)SC(=C2C(=S)C(C)(C)N(C(=O)C3CC3)c3ccccc32)S1 | inactive |
| COc1cccc(/C=N/NC(=O)CNC(=O)COc2cccc(C)c2)c1O | inactive |
| COc1cc(/C=N/N(C)S(=O)(=O)c2ccc(C)cc2)cc([N+](=O)[O-])c1O | inactive |
| Nc1ccc(C(O)(C(F)(F)F)C(F)(F)F)cc1 | inactive |
| Cc1nnc(SCc2cnc(-c3ccc(C(C)C)cc3)s2)n1C | inactive |
| COC(=O)c1ccc(Cn2c(O)c(N=NC(N)=S)c3ccccc32)o1 | inactive |
| CC1CCCCN1S(=O)(=O)c1ccc(S(=O)(=O)NCCc2ccncc2)cc1 (stereo not drawn) | inactive |
| NC(=O)c1ccsc1NC(=O)c1ccc2c(c1)CCCC2 | inactive |
| COc1ccc(/C=N/NC(=O)c2cccnc2)c(C(=O)O)c1OC | inactive |
| N#C/C(=C\c1ccc(O)c(O)c1)C(=O)c1ccc(O)c(O)c1 | inactive |
| COc1cc(/C=C(/C#N)C(=O)Nc2ccccc2)c(Br)cc1OCc1ccc(C(=O)O)cc1 | inactive |
| COc1ccc(OC)c(C(=O)c2ccc(C(=O)O)cc2)c1 | inactive |
| COc1ccc2nc(C)cc(Nc3ccc(N4CCOCC4)cc3)c2c1 | inactive |
| COc1ccc(/C=N/NC2=NCCCCC2)c(OC)c1 | 15.8% [at 9.38 µM] |

| SMILES | inhibition |
| --- | --- |
| CC(Oc1ccc(/C=N/NC(=O)Cc2cccc3ccccc23)cc1)C(=O)O (stereo not drawn) | inactive |
| COc1ccc(CNC(=O)C(c2cccs2)N(C(=O)c2csnn2)C2CC2)cc1 (stereo not drawn) | inactive |
| COC(=O)c1ccc(NC(=O)c2ccccc2N(C)S(=O)(=O)c2ccccc2)cc1 | inactive |
| Cc1ccc(N/N=C/c2ccncc2)cc1 | inactive |
| Cc1ccc(-c2ccccc2NC(=O)CS(=O)CC(=O)Nc2ccc(C)c(Cl)c2)o1 (stereo not drawn) | inactive |
| COc1ccc(-n2c3c(cc(C(=O)Nc4cccc(C)n4)c2=O)C(=O)CC(C)(C)C3)cc1 | inactive |
| CNc1nc(SC)n(C)c(=O)c1N=O | inactive |
| Cc1ccc(NC(=S)Nc2ccc(S(=O)(=O)Nc3ncccn3)cc2)cc1Cl | inactive |
| O=C(CCCCCn1c(=S)[nH]c2ccc(N3CCOCC3)cc2c1=O)NC1CCN(Cc2ccccc2)CC1 | inactive |
| CCOC(=O)c1cc(-c2ccc(F)cc2)n(CCC(=O)NC2CCN(Cc3ccccc3)CC2)c1C | inactive |
| Cc1ccc(CCNC(=O)C2CCN(S(=O)(=O)N3CCCC3)CC2)cc1 | inactive |
| Cc1c(C)n(C)c2ccc(C(=O)NCCCN3CCCC3)cc12 | inactive |
| CC1CCN(c2nc3ccc(C(=O)NCCCN4CCCCC4)cc3s2)CC1 | inactive |
| COCC1CCCN(Cc2cn[nH]c2-c2cc3ccccc3o2)C1 (stereo not drawn) | inactive |
| O=C(c1ccc2c3c(cccc13)CC2)C1CCCN(Cc2ncc[nH]2)C1 (stereo not drawn) | inactive |
| O=c1cc(-c2ccc(Cl)cc2)[nH][nH]1 | inactive |
| COc1ccc2c(c1)c1nc(SCC(C)C)n(CCO)c(=O)c1n2C | inactive |
| O=C(CN(C(=O)CNS(=O)(=O)c1ccccc1)C1CCCC1)NCc1ccco1 | inactive |
| COc1ccc(C(=O)CSc2nnc(-c3cnccn3)n2Cc2ccco2)cc1 | inactive |
| CN(C)S(=O)(=O)c1cccc(NC(=O)c2cnccn2)c1 | inactive |
| CCn1c(CNC(=O)c2ccc(OC)cc2)nnc1SC | inactive |
| CC(=O)Nc1ccccc1-c1nc2ccc(C(=O)N3CCN(c4cc(C)ccc4C)CC3)cc2[nH]c1=O | inactive |
| COc1cccc(/C=N/NC(=O)CO/N=C(\C)c2cccs2)c1OC | inactive |
| COc1cccc(/C=N/NC(=O)C(=O)N2CCCC2)c1O | inactive |
| COc1cccc(/C=N/NC(=O)CSCC(=O)Nc2ccccc2)c1O | inactive |
| Cn1cc(C(=O)N/N=C/C(Br)=C/c2ccccc2)ccc1=O | inactive |

| SMILES | inhibition |
| --- | --- |
| C/C(=N\NC(=O)c1c(Br)c(C)nn1C)c1ccc(NC(=O)c2ccoc2C)cc1 | inactive |
| O=C(Nc1ccc2[nH]c(=S)sc2c1)Nc1ccccc1F | inactive |
| CC1=C([N+](=O)[O-])C(c2cccc(Br)c2)C2=C(N1)c1ccccc1C2=O (stereo not drawn) | inactive |
| Cn1nnnc1SCc1nnc(-c2ccccc2Br)o1 | inactive |
| Cc1c(C)c2ccc(OC(C)C(=O)N[C@@H](Cc3c[nH]c4ccccc34)C(=O)O)c(C)c2oc1=O (stereo partly drawn) | inactive |
| COc1ccc(-c2nnn(-c3ccc(Cl)cc3Cl)c2N)cc1 | inactive |
| CC(=O)Oc1ccc(C(=O)Nc2ccc3c(c2)C(=O)N(CCC(=O)O)C3=O)cc1 | inactive |
| Cc1ccccc1-n1ncc2c([N+](=O)[O-])cc([N+](=O)[O-])cc21 | inactive |
| COc1cc(NS(=O)(=O)c2ccc(NC(=S)Nc3ccccc3)cc2)nc(OC)n1 | inactive |
| Cc1[nH]n(-c2ccccc2)c(=O)c1C(c1cccc([N+](=O)[O-])c1O)c1c(C)[nH]n(-c2ccccc2)c1=O | inactive |
| Cc1ccc(-n2[nH]c(C)c(C=NCc3ccncc3)c2=O)cc1 | inactive |
| COc1ccc(CCNC(=O)CSc2ccc(-c3ccncc3)nn2)cc1 | inactive |
| O=C(CCN1CCC(c2ccccc2)C1)c1ccc2c(c1)OCCO2 (stereo not drawn) | inactive |
| O=C(Nc1ccc2c(c1)OCCO2)C(=S)NCc1ccccc1 | inactive |
| Cc1ccc(N(C(=O)c2sc(C)nc2C)C(C(=O)NCc2ccco2)c2ccccc2)cc1 (stereo not drawn) | inactive |
| COc1ccc(C2=NN3C(=O)c4c(ccc(OC)c4OC)C3C2)cc1 (stereo not drawn) | inactive |
| O=c1ccnc(Sc2ncccc2[N+](=O)[O-])[nH]1 | inactive |
| O=[N+]([O-])c1cccnc1S(=O)(=O)c1ccccc1 | inactive |
| CC(=O)NS(=O)(=O)c1ccc(Nc2ccc([N+](=O)[O-])c3nonc23)cc1 | inactive |
| COc1ccc(CCN(C(=O)C(F)(F)F)C(C(=O)NC2CCCC2)c2cccs2)cc1 (stereo not drawn) | inactive |
| CCCCNC(=O)NS(=O)(=O)c1ccc(C(=O)OC)o1 | inactive |
| CC(C)OC(=O)c1cccc(C(=O)Oc2ccc(Br)cc2)n1 | inactive |
| Nc1ccc(S(=O)(=O)Nc2ccc(Cl)nn2)cc1 | inactive |
| CN1CCN(C2=Cc3cc(Cl)ccc3Sc3cc(F)ccc32)CC1 | inactive |
| CN1CCN(c2ccc(C(=O)c3cn(-c4ccc(F)c(Cl)c4)nn3)cc2)CC1 | inactive |
| CCc1nnc(NS(=O)(=O)c2ccc(N=Cc3c(C)[nH]n(-c4ccc(C)cc4)c3=O)cc2)s1 | inactive |

| SMILES | inhibition |
| --- | --- |
| COC(=O)C1=C(C)N(C2CCCC2)C(=O)C1(NC(C)=O)C(F)(F)F (stereo not drawn) | inactive |
| O=C(CN(Cc1ccco1)C(=O)CNS(=O)(=O)c1ccc(Cl)cc1)NCc1ccc(F)cc1 | inactive |
| CC(=O)c1ccc(OC(=O)c2cc3ccccc3oc2=O)cc1 | inactive |
| CN(C)CCN1C(=O)C(O)=C(C(=O)c2cc3ccccc3o2)C1c1ccccn1 (stereo not drawn) | inactive |
| O=C(O)c1ccc(S(=O)(=O)NC2CC2)cc1 | inactive |
| Cc1cccc(OCc2nnc(SCC(=O)N3CCCC3)n2C)c1 | inactive |
| Cc1ccc(OCCCCn2c(CO)nc3ccccc32)cc1 | inactive |
| CCCCOc1ccc(-c2nnn(CC(=O)Nc3ncc(CC(=O)OCC)s3)n2)cc1 | inactive |
| Cc1ccc2nc(/C(C#N)=C\c3ccc(N4CCCCC4)c([N+](=O)[O-])c3)[nH]c2c1 | 17.9% [at 9.38 µM] |
| CCCCc1cc(=O)oc2cc(C)cc(OCC(=O)NCC3CCC(C(=O)O)CC3)c12 (stereo not drawn) | inactive |
| Cc1cccc(N2C(=O)CS/C2=N\NC(=O)c2ccc(Br)cc2)c1C | inactive |
| O=C1c2ccc3c4c(ccc(c24)C(=O)N1c1cccc(O)c1)C(=O)N(c1cccc(O)c1)C3=O | inactive |
| Cc1ccc(/C=C2\SC(=S)N(c3cccnc3)C2=O)o1 | inactive |
| Cc1c(C(=O)O)sc(=S)n1-c1ccc(Cl)cc1 | inactive |
| CC(=O)NCc1ccc(C(=O)CSc2nnc(-c3ccncc3)n2Cc2ccccc2)o1 | inactive |
| COc1ccc(S(=O)(=O)N[C@H](C(=O)N2CC[C@@]3(O)CCCC[C@H]3C2)c2ccccc2)cc1 | inactive |
| COc1ccc(OC)c(S(=O)(=O)N2CCC(C(=O)NCCc3ccc(OC)c(OC)c3)CC2)c1 | inactive |
| COc1ccc(OC)c(NC(=O)CCNS(=O)(=O)c2ccc3c(c2)c(=O)n(C)c(=O)n3C)c1 | inactive |
| O=C(CCCOc1ccc(Cl)cc1Cl)NNC(=O)C1CCC1 | inactive |
| Clc1ccc(OCc2nn3c(C4CCCCC4)nnc3s2)c(Cl)c1 | inactive |
| CC(C)OC(=O)Cn1c(=O)sc2ccccc21 | inactive |
| CC/C(=N\Nc1ccnc2cc(Cl)ccc12)c1ccc(O)cc1 | inactive |
| Cc1ccc(NC(=O)Cc2ccc(F)cc2)cc1 | inactive |
| Cc1ccc(NC(=O)CS(=O)CC(=O)Nc2ccccc2-c2ccc(C)o2)cc1 (stereo not drawn) | inactive |
| CC1CCN(CC(CS(=O)(=O)c2ccc([N+](=O)[O-])cc2)N2CCC(C)CC2)CC1 (stereo not drawn) | inactive |
